Sampled rows, rich in hits. Any-hit rate of the full collection: about 6%.
Tau fibril ThT = qHTS for Inhibitors of Tau Fibril Formation, Thioflavin T Binding. recombinant tau K18 P301L, heparin-induced fibrillization, ThT fluorescence. Potency, µM (titrated, usually from 57.4 µM), for inactives: top-dose activity, negative = inhibition, actives largely listed as inhibitors. 270,000 tested, 2.1% active. AID 1460, 2008; also: potency is read from the fitted curve at half-maximal effect; % is scaled to controls: 0 for no effect and ±100 for the full control effect; nearly all actives have a fitted effect of over 55% in size
Target sequence (P10636 561-689 P618L limits assumed): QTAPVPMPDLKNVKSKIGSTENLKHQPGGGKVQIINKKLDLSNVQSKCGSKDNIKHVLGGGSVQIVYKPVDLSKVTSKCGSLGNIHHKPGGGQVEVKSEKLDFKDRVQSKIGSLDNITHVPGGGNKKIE
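Using a mix of unlabeled (15 uM) and Alexa 594-labeled (0.24 uM) tau K18 P301L, heparin-triggered fibrillization over 6 hr at 37 C was scored by ThT fluorescence.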
VDR inh = Inhibitors of the vitamin D receptor (VDR): qHTS; Potency, µM, without a hit: max response, negative = inhibition, actives largely listed as inhibitors; AID 504847, 2011; Vitamin D3 receptor (Homo sapiens), P11473; 400,000 tested, 0.93% active; VDR-SRC2-3 peptide fluorescence polarization, 2 h; also: potency is read from the fitted curve at half-maximal effect; % is scaled to controls: 0 for no effect and ±100 for the full control effect
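After 23 nl compound addition and a short centrifugation, plates sat for 2 hours at ambient temperature; polarization of fluorescence then indicated loss of VDR binding to peptide SRC2-3.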
Sfp inh = qHTS Assay for Inhibitors of Bacillus subtilis Sfp phosphopantetheinyl transferase (PPTase); 310,000 tested, 3.5% active; AID 1490, 2009; Biochemical Sfp PPTase activity, qHTS; Potency, µM, inactives show largest response in the series, negative = inhibition, most hits filed as inhibitors; 4'-phosphopantetheinyl transferase ffp (Bacillus subtilis), Q9F4F7;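 also: the enzyme is Sfp with the accession as filed and its product quenches rhodamine fluorescence; potency is read from the fitted curve at half-maximal effect; 0% = enzyme reaction without inhibitor and -100% = no enzyme wells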
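Step 1, compound plus 15 nM Sfp-PPTase, 15 min, room temperature. Step 2, add rhodamine-CoA (5 uM) and BHQ-2-YbbR (12.5 uM). Step 3, read 525/598 nm fluorescence at 0 and 30 min.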
PLK1 PBD inh = qHTS for Inhibitors of PLK1-PDB (polo-like kinase 1 - polo-box domain): Primary Screen; Serine/threonine-protein kinase PLK1 (Homo sapiens), P53350; Plk1 PBD binding of FITC phosphopeptide, fluorescence polarization; Potency, µM, without a hit: max response, negative = inhibition, actives largely listed as inhibitors; 360,000 tested, 2.8% active; AID 720504, 2013; also: potency is read from the fitted curve at half-maximal effect; series mostly up to about 57 µM; % is scaled to controls: 0 for no effect and ±100 for the full control effect; nearly all actives have a fitted effect of over 65% in size
Target sequence (P53350 whole entry, looked up, the tested form may be a part): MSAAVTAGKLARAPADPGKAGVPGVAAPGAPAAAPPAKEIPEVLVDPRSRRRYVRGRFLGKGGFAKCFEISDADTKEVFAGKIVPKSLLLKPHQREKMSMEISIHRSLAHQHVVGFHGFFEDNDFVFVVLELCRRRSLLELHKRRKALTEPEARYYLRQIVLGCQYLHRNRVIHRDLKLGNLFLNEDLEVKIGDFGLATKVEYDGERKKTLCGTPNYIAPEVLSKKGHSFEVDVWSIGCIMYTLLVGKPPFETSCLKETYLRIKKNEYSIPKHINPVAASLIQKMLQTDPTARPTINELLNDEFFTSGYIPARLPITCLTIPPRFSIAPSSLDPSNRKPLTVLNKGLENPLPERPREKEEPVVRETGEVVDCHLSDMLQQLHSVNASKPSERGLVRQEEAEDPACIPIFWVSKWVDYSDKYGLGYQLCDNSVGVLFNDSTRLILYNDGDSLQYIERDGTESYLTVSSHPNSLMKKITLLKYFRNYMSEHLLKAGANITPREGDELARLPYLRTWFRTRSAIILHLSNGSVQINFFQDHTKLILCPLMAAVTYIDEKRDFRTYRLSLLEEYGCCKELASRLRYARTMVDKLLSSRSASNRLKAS
Tau fluor cs = Counterscreen qHTS for Inhibitors of Tau Fibril Formation, Fluorescence Polarization | 280,000 tested, 0.93% active | Potency, µM (highest dose often 57.7 µM), inactives show at the highest dose activity change, negative = decrease | tau K18 P301L (four-repeat tau fragment) Alexa594 fluorescence, heparin fibrillization; also: potency is read from the fitted curve at half-maximal effect; % is scaled to controls: 0 for no effect and ±100 for the full control effect; nearly all actives have a fitted effect of over 55% in size
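Human K18 P301L tau (15 uM unlabeled plus 0.24 uM Alexa 594-labeled, final) in 100 mM sodium acetate pH 7 was mixed with compound and 20 uM heparin and incubated 6 hr at 37 C.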
Tau fibril FP = qHTS for Inhibitors of Tau Fibril Formation, Fluorescence Polarization; Microtubule-associated protein tau (Homo sapiens), P10636; 280,000 tested, 0.39% active; Potency, µM (highest dose often 57.7 µM), without a hit: at the highest dose activity, negative = inhibition, actives largely listed as inhibitors; K18 P301L tau heparin fibrillization, Alexa594 FP, 6 h; also: potency is read from the fitted curve at half-maximal effect; % is scaled to controls: 0 for no effect and ±100 for the full control effect; nearly all actives have a fitted effect of over 55% in size
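Recombinant K18 P301L […], labeled with Alexa 594 at 0.24 uM over 15 uM unlabeled; heparin inducer 20 uM final; 37 C, 6 hr; FP endpoint.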
USP1-UAF1 confirm = Inhibitors of USP1/UAF1: Hit Validation in Primary Assay; shares compounds with VDR inh; Ub-Rhodamine cleavage, fluorescence kinetic read; Potency, µM (titrated, usually from 114 µM), for the others: top-dose activity change, negative = inhibition, most hits filed as inhibitors; 50 tested, 50% active
VDR inh confirm = qHTS for Inhibitors of the vitamin D receptor (VDR): Hit Validation in Primary Screen; VDR-coactivator inhibition assay, qHTS confirmation; 840 tested, 89% active; shares compounds with VDR inh; Potency, µM, hits mostly inhibitors; also: potency is read from the fitted curve at half-maximal effect
VDR FP = qHTS for Inhibitors of the vitamin D receptor (VDR): Hit Validation using a Fluorescein Assay | Potency, µM (doses to about 57.1 µM), for inactives: at the highest dose activity change, negative = inhibition, hits mostly inhibitors | AID 602200, 2012 | 840 tested, 48% active | shares compounds with VDR inh | VDR-coactivator binding, fluorescein fluorescence polarization; also: potency is read from the fitted curve at half-maximal effect
VDR bla = qHTS for Inhibitors of the vitamin D receptor (VDR): Hit Validation using a Beta-Lactamase Assay; shares compounds with VDR inh; VDR beta-lactamase reporter cells, FRET ratio; cells co-treated with VDR agonist LG190178; Potency, µM (titrated, usually from 46.1 µM), inactives show at the highest dose activity change, negative = inhibition, usual class: inhibitors; 840 tested, 23% active; also: potency is read from the fitted curve at half-maximal effect; % is scaled to controls: 0 for no effect and ±100 for the full control effect
VDR cytotox = qHTS for Inhibitors of the vitamin D receptor (VDR): Hit Validation using a Cytotoxicity Assay. Potency, µM (series often up to 48.3 µM), for the others: at the highest dose activity change, negative = cytotoxicity, hits mostly cytotoxic. cytotoxicity counter-screen, cell viability, qHTS. shares compounds with VDR inh. 840 tested, 18% active. AID 602204, 2012;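 also: potency is read from the fitted curve at half-maximal effect; plate controls were DMSO for no effect and high-concentration cycloheximide for full effect; nearly all actives have a fitted effect of over 75% in size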
An asterisk follows results filed as active. Calls follow the shape of the dose curve; as a rule, active = well fitted curve in the direction sought with a large enough effect; inconclusive = small, poorly fitted or top-dose-only effect, or another doubt; inactive = no such curve, though single readings can be large; an effect the other way counts as inactive or inconclusive.

Screening Nc1ccc(NC(=O)c2ccccc2)c2c1C(=O)c1ccccc1C2=O returned Tau fibril ThT -16.2%, VDR inh 22.6%, Sfp inh -7.9%, PLK1 PBD inh -5.5%, Tau fluor cs -11.3% and Tau fibril FP 2.9%.
For CCOC(=O)CSc1nc2c(sc(=S)n2-c2ccccc2OC)c(=O)n1-c1ccccc1OC the results were VDR inh -9.4%, Sfp inh 9.5% and PLK1 PBD inh 2.5%.
Screening Cc1ccc(C(=O)Nc2ccc3nc(SCC(=O)N4CCCc5ccccc54)sc3c2)cc1 returned Tau fibril ThT inconclusive, VDR inh 19.9%, Tau fluor cs -29.3% and Tau fibril FP inconclusive.
Screening Cc1ccc(C)n1C1CCS(=O)(=O)C1 (stereo not given) returned Tau fibril ThT inconclusive, VDR inh -7.6%, Sfp inh 12.9%, PLK1 PBD inh -4.2%, Tau fluor cs -4.2% and Tau fibril FP -12.9%.
`C=CCSc1ncc(C(=O)OCC)c(N)n1` gave Tau fibril ThT -5.5%, VDR inh -5.4%, Sfp inh 6.1%, PLK1 PBD inh -12.2%, Tau fluor cs -10.9% and Tau fibril FP -6.2%.
For CC1C/C(=C/c2ccncc2)C(=O)/C(=C/c2ccncc2)C1 (stereo not given) the results were Tau fibril ThT 8.91µM*, VDR inh 22.4µM*, Sfp inh inconclusive, PLK1 PBD inh -27.0%, Tau fluor cs -21.9%, Tau fibril FP inconclusive, VDR inh confirm 6.7*, VDR FP 3.55µM*, VDR bla 5.17µM* and VDR cytotox 20.6µM*.
Cc1nc2ccc(N=NN(C)C)cc2[nH]1 was read as Tau fibril ThT 10µM*, VDR inh 50.1µM*, Sfp inh inconclusive, PLK1 PBD inh -12.2%, Tau fluor cs inconclusive, Tau fibril FP inconclusive, VDR inh confirm 21.2*, VDR FP inconclusive, VDR bla 7.2% and VDR cytotox inconclusive.
COC(=O)N/N=C/c1cn(CCOc2ccccc2)c2ccccc12 was read as Tau fibril ThT inconclusive, VDR inh -1.6%, Sfp inh 1.0%, PLK1 PBD inh -3.8%, Tau fluor cs inconclusive and Tau fibril FP inconclusive.
For CC(=O)Nc1ccc(SCC(c2ccccc2)N2CCN(CCc3ccccc3)CCC2=O)cc1 (stereo not given) the results were VDR inh -14.7% and Sfp inh 8.0%.
Screening O=C(/C=C\c1ccccc1OC(=O)c1ccccc1F)c1cc2ccccc2o1 returned Tau fibril ThT 13.6%, VDR inh 14.1µM*, Sfp inh inconclusive, PLK1 PBD inh -16.0%, Tau fluor cs 11.4%, Tau fibril FP 2.7%, VDR inh confirm inconclusive, VDR FP 3.55µM*, VDR bla inconclusive and VDR cytotox inconclusive.
For Cc1ccc(NN2C(=O)C=C(c3ccc(Cl)cc3)C2=O)cc1 the results were Tau fibril ThT inconclusive, VDR inh 50.1µM*, Sfp inh inconclusive, PLK1 PBD inh 4.74µM*, Tau fluor cs -8.9%, Tau fibril FP 1.1%, VDR inh confirm inconclusive, VDR FP inconclusive, VDR bla inconclusive and VDR cytotox inconclusive.
`CN(C)c1ccc(-n2cccc2/C=C/[N+](=O)[O-])cc1` gave Tau fibril ThT inconclusive, VDR inh 35.5µM*, Sfp inh inconclusive, PLK1 PBD inh -25.7%, Tau fluor cs inconclusive, Tau fibril FP -1.6%, VDR inh confirm 13.4*, VDR FP 8.91µM*, VDR bla inconclusive and VDR cytotox inconclusive.
For CCCC(=O)NCCc1c2n(c3ccc(OC)cc13)CCCc1ccccc1-2 the results were Tau fibril ThT -11.9%, VDR inh -0.3%, Tau fluor cs -22.7%, Tau fibril FP 6.6% and USP1-UAF1 confirm inconclusive.
`CCCCNC(=O)C1(C)CCN1C(=O)c1cccnc1Oc1ccccc1` (stereo not given) gave PLK1 PBD inh -10.3%.
`Cc1ccc2c(c1)C(=O)C(=O)N2Cc1ccc(Br)cc1` gave VDR inh 22.4µM*, PLK1 PBD inh inconclusive, VDR inh confirm 8.44*, VDR FP inconclusive, VDR bla -21.2% and VDR cytotox inconclusive.
CCn1c2ccccc2c2nc3cc(S(=O)(=O)N4CCOCC4)ccc3nc21 was read as Tau fibril ThT 25.1µM*, VDR inh 28.2µM*, Sfp inh 6.31µM*, PLK1 PBD inh 0.67µM*, Tau fluor cs -27.0%, Tau fibril FP 31.6µM*, VDR inh confirm 5.97*, VDR FP inconclusive, VDR bla 10.0% and VDR cytotox inconclusive.
Screening Cc1ccc(S(=O)(=O)CCC(=O)c2cccc([N+](=O)[O-])c2)cc1 returned VDR inh 15.8µM*, Sfp inh 22.4µM*, PLK1 PBD inh 3.77µM*, VDR inh confirm 3.55*, VDR FP 3.16µM*, VDR bla inconclusive and VDR cytotox inconclusive.
For COc1ccc(-c2nc3scc(CCNS(=O)(=O)c4ccc(F)cc4F)n3n2)cc1OC the results were Tau fibril ThT -4.3%, VDR inh 1.3%, Tau fluor cs -13.8% and Tau fibril FP -6.2%.

Screening results: PubChem, National Center for Advancing Translational Sciences (NCATS)
